# Screens: PubChem BioAssay, Broad Institute
# This excerpt belongs to a sample that is enriched for hits.
# BL2 CD40 inh: CD40 pathway inhibition in BL2 cells. BL2 NF-kB luciferase reporter, CD40L-induced, 4 h. inhibition, % at 10 µM. hit rate 0.94% among 83,000. AID 1053188;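 active = mean inhibition of at least 50% with a set share of replicates also reaching that level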;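 also: 0% = neutral control wells and 100% = IKK inhibitor VII at 50 µM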
# Active calls of the source: *; [ ] = remark or other dose.
SMILES,BL2 CD40 inh
CN1C(=O)c2cc(NC(=O)C3CC3)ccc2OC[C@H]2O[C@H](CC(=O)NCc3ccccc3F)CC[C@H]21,-17.0
COc1cc(OC)c(C(=O)OCC(=O)Nc2c(C)n(C)n(-c3ccccc3)c2=O)cc1OC,9.8
COc1cccc(/C=N/NC(=O)CCn2nnc3ccccc32)c1,-13.8
CCS(=O)(=O)Nc1ccc2c(c1)C(=O)N(C)[C@H]1CC[C@@H](CC(=O)N3CCN(C)CC3)O[C@H]1CO2,3.3[25 µM]
CCC(=O)N1C[C@@H](O)COC[C@@H]2O[C@H](CC(=O)NC)CC[C@H]21,4.6[25 µM]
O=C(Nc1ccccc1F)N1C[C@@H]2N[C@H](C1)C2c1ccc(/C=C/c2ccccc2)cc1 (stereo not given in full),53.1*
CO[C@@H]1CN(C)C(=O)c2ccc(NC(=O)C3CCCCC3)cc2OC[C@H](C)N(Cc2cccnc2)C[C@@H]1C,-5.9
CC(=O)OC1CCC2(C)C(CCC3C4CC=C(C(C)=O)C4(C)OC(=O)CC32)C1 (stereo not given),97.8*
CCOC(=O)c1c(-c2ccc(C)o2)csc1NC(=O)CN1CCC(C(N)=O)CC1,-5.6
C[C@H]1CN(C)C(=O)c2cc(N)ccc2O[C@@H]1CN(C)S(C)(=O)=O,-2.9
CC(=NNC(=S)Nc1ccc(C)cc1)c1ccccn1,77.5*
CCC(=O)N1[C@H](CO)[C@H](c2ccc(-c3ccc(F)cc3)cc2)[C@@H]1CN(C)C(C)=O,2.1
CCC(=O)N1[C@@H]2c3ccc(-c4ccccc4)c(=O)n3C[C@H]1[C@H](CO)[C@H]2C(=O)N1CCc2ccccc2C1,-5.2[25 µM]
O=C(C1CCCCC1)N1C[C@@H]2[C@H](c3ccccc31)[C@@H](CO)N2Cc1ccccc1Cl,5.8[25 µM]
OCCOCCN1CCN(C(c2ccccc2)c2ccc(Cl)cc2)CC1 (stereo not given),15.8
COc1ccc(/C=N/NC(=O)CC(=O)N/N=C/c2ccc(OC)cc2)cc1,2.9
CN1C(=O)c2cc(NC(=O)C3CCCC3)ccc2OC[C@@H]2O[C@@H](CC(=O)NCc3ccccc3F)CC[C@H]21,1.9
N#C/C(=C\c1ccc(O)c(O)c1)C(=O)NC1CCC(CC2CCC(NC(=O)/C(C#N)=C/c3ccc(O)c(O)c3)CC2)CC1 (stereo not given),18.0[25 µM]
C[C@H]1CN([C@@H](C)CO)C(=O)c2c(c3ccccc3n2C)-c2ccccc2CO[C@H]1CN(C)C(=O)c1cc(Cl)cc(Cl)c1,43.6[25 µM]
N#C[C@@H]1[C@@H](c2ccccc2C2=CCCC2)[C@H](CO)N1C(=O)NC1CCCCC1,30.2[25 µM]
COC(=O)[C@H]1[C@H](CO)[C@H]2Cn3c(ccc(-c4cccnc4)c3=O)[C@H]2N1Cc1ccccc1F,3.4[25 µM]
C[C@H](NC(=O)N(C)C[C@@H]1OCc2ccccc2-c2c(n(C)c3ccccc23)C(=O)N([C@H](C)CO)C[C@H]1C)c1ccccc1,11.3
Cc1ccccc1-c1ccc([C@@H]2[C@H]3CN(C(=O)c4ccncc4)CC(=O)N3[C@H]2CO)cc1,-9.2[25 µM]
CC(C)C(=O)NC(c1ccco1)c1ccc2cccnc2c1O (stereo not given),-36.0
CCCNC(=O)N(C)C[C@H]1Oc2ncc(C#CC3CCCCC3)cc2C(=O)N([C@@H](C)CO)C[C@H]1C,2.8[25 µM]
SMILES,BL2 CD40 inh
CCN(CC(=O)Nc1ccc(NC(C)=O)cc1)C(=O)C1CCCC1,0.7
CCNC(=O)[C@@H]1[C@@H](CO)[C@@H]2Cn3c(ccc(-c4cccnc4)c3=O)[C@H]1N2Cc1ccccc1,0.2[25 µM]
CC[n+]1c(C)sc2cc(C)ccc21,56.1*
O=C(/C=C/c1ccccc1)CC(O)(c1ccccc1)C(F)(F)F (stereo not given),22.4
CCOC(=O)c1cn2nc(N3CCCCC3)ccc2n1,66.3*
CN1C(=O)c2cc(NC(=O)c3cnccn3)ccc2OC[C@H]2O[C@@H](CC(=O)NCC3CC3)CC[C@H]21,7.9
CC(=O)c1cccc(NC(=O)N2CCCc3ccccc32)c1,-22.6
O=C(O)CCC(=O)Nc1ccc(Br)c(Cl)c1,36.3*
COc1cn(-c2ccccc2)nc1C(=O)Nc1ccccc1,-76.3
O=C(C[C@@H]1C[C@@H]2c3cc(NC(=O)NC4CCCC4)ccc3O[C@@H]2[C@@H](CO)O1)NCc1cccnc1,-2.3
CN1C(=O)CSc2ccc(NC(=O)N3CCc4ccccc43)cc21,-117.7
O=C(C1CCOCC1)N1CC(=O)N2[C@H](CO)[C@H](c3ccc(C#CCc4ccccc4)cc3)[C@H]2C1,36.7[25 µM]
Fc1ccc(-c2nnc(Cc3nnc(-c4ccc(F)cc4)o3)o2)cc1,5.2
OCc1cc2ncnc(Nc3ccc(O)c(Br)c3)c2cc1CO,-4.9[25 µM]
C/C=C/c1ccc([C@H]2[C@@H](CO)N(S(C)(=O)=O)[C@@H]2CN(CC)C(=O)CC)cc1,3.4[25 µM]
Cc1noc(C)c1C(=O)N(C)C[C@H]1OCc2ccccc2-c2c(n(C)c3ccccc23)C(=O)N([C@H](C)CO)C[C@H]1C,-9.0
Cc1cc(Nc2nc3c(c(=O)n(C)c(=O)n3C)n2C)n(-c2ccc(Cl)cc2)n1,-4.9
O=C(C1CCCC1)N1CC(=O)N2[C@H](C1)[C@H](c1ccc(C#CCc3ccccc3)cc1)[C@@H]2CO,23.9
C[C@H](NC(=O)N(C)C[C@H]1OCc2ccccc2-c2c(n(C)c3ccccc23)C(=O)N([C@@H](C)CO)C[C@H]1C)c1ccccc1,7.1
CN1C(=O)c2cc(NC(=O)c3cccc(F)c3)ccc2OC[C@H]2O[C@H](CC(=O)NCc3ccccc3Cl)CC[C@@H]21,33.5[25 µM]
COc1ccc(C#Cc2ccc([C@H]3[C@@H](CO)N4CCCCN(C(=O)Nc5cccc(F)c5)C[C@H]34)cc2)cc1,21.7[25 µM]
